# The campaign covered roughly 48,000 compounds. About 13,000 (27%) showed an effect of 50% or more. Some of the results follow.
# System: Wolbachia pipientis
# Assay: Anti-Wolbachia Cell-Based Screen
# Type: functional
# Set-up: scale not given: in the data most compounds retested in dose-response had high values
# Conditions: 5 µM
row,SMILES,Percent Effect [%]
1,Cc1cnccc1N1CCN(C[C@]2(O)CCCN3CCCC[C@@H]32)CC1,-12.63
2,CC(Cn1cccn1)NC(=O)N1CCN(Cc2cccs2)CC1 (centres undefined),7.648
3,Fc1cccc(-n2nc(C3CC3)nc2CCn2cnnn2)c1,-8.194
4,O=C(O)C(F)(F)F.O=C(O)C(F)(F)F.c1cc2nc(C3CCN(CC4CC4)CC3)nn2cc1N1CCCC1,-8.773
5,O=C(COc1ccccc1)N(Cc1ccncc1)C1CC1,-3.212
6,COC(=O)NCCCC(=O)NC1(c2cccc(Cl)c2)CC1,-10.63
7,Cn1c(CC2CCS(=O)(=O)C2)nnc1SCCOc1cccc(Cl)c1 (centres undefined),-0.5002
8,COCC(=O)N1C[C@H]2CCC[C@@]2(COC)C1,91.12
9,COc1nc2ccccc2cc1CN1CCCC(CNC(C)=O)C1 (centres undefined),6.31
10,Cc1cccc(N2CCN(CCC(=O)NCc3cnc(C)cn3)CC2)c1,-29.47
11,FC(F)(F)CN1CCC(CNc2nc3ccccc3o2)C1 (centres undefined),19.02
12,CC(C)OCCCNC(=O)CS(=O)(=O)Cc1cccc(Cl)c1,109.4
13,Cn1ncc2c1C(COCC1CC1)CN(Cc1ccco1)C2 (centres undefined),-0.8913
14,c1ccc2c(c1)nc1n2[C@@H](CNCc2nccs2)COC1,3.551
15,Cc1cc(C(=O)N2CCCC(c3cc(=O)nc4n3CCC4)C2)on1 (centres undefined),100.5
16,CCCOc1ccc(C(=O)N[C@@H]2CCNC[C@H]2O)cc1Cl,4.821
17,COC(=O)c1cccc(CNC(=O)c2cc(C(C)C)n(C)n2)c1,-2.718
18,CN(Cc1ccc(C(=O)Nc2sccc2C#N)cc1)Cc1ccno1,-5.875
19,CC1(C)CNC(=O)c2nc(-c3n[nH]c(=O)[nH]3)[nH]c2C1,-9.314
20,Cc1cccc(CN(C)Cc2nc3c(cnn3C)c(=O)[nH]2)c1,-4.984
21,O=C(NCc1cccnc1N1CCCCC1)c1ccc2cc[nH]c2c1,88.22
22,CCOC(=O)c1n[nH]cc1CN1CCOC(Cc2ccccc2)C1 (centres undefined),4.032
23,CNc1nc(CNC(=O)Nc2ccc(OC(C)C)cc2F)cs1,6.813
24,Cc1cccc(C(C)(C)CNC(=O)CCSc2nnnn2C)c1,-0.1425
25,Clc1cc(Cl)cc(CN2CCC(NCc3cc[nH]n3)CC2)c1,16.8
26,Cc1ccc2cc(C(=O)N3CCCCC3c3nc[nH]n3)ccc2n1 (centres undefined),-6.785

row,SMILES,Percent Effect [%]
1,Cc1n[nH]c(C)c1CCN(C)C(=O)c1ccc(CCC(C)(C)O)cc1,11.25
2,Cc1ccc(C(=O)NC2CCOc3ccccc32)cc1S(C)(=O)=O (centres undefined),118
3,COCCNC(=O)Cn1c(-c2cccc(F)c2)nc(C)c(CCO)c1=O,196.7
4,COCCN(C)C(=O)c1ccc2onc(-c3coc(C)n3)c2c1,3.529
5,N#Cc1ccccc1C(=O)N1C[C@H]2CC[C@@H]1CN(c1ncccn1)C2,-29.72
6,COC(=O)[C@H](CSC)Nc1nc(C2CCCC2)nc2c1cnn2C,-6.594
7,CC(C)NC(=O)[C@@H]1CCO[C@@H]2CCN(c3ncccn3)C[C@H]21,-20.97
8,CN(C)CC1(O)CCN(C(=O)c2cnc(-c3cccnc3)nc2)C1 (centres undefined),-2.107
9,O=C(NC1CCCC1)N1CCCC(c2nccn2Cc2ccncc2)C1 (centres undefined),-3.815
10,Cc1ccc(-n2nnc(C(=O)Nc3cc(C)nn3C)c2C2CC2)cc1,-15.14
11,O=C1CN(Cc2ccc3ccccc3n2)CCN1C1CCCC1,128.2
12,CCC(NC(=O)c1nn(C)cc1C(=O)O)c1ccc(C)cc1C (centres undefined),113.8
13,CCOc1ccccc1C(CC(=O)O)NC(C)=O (centres undefined),10.47
14,Cc1nc(CCNC2CCN(Cc3ccccc3)C2)sc1C (centres undefined),-12.11
15,O=C(NC1CC(=O)N(C2Cc3ccccc3C2)C1)c1cc[n+]([O-])cc1 (centres undefined),5.46
16,COc1cc2c(cc1OC)CN(C(=O)NC(C)c1nncn1C)CC2 (centres undefined),-16.43
17,O=C(C1CN(CC2CC2)CC12CCOCC2)N1CCCC1 (centres undefined),-4.912
18,Cc1cc(NCCc2c(C)n[nH]c2C)nc(-c2cccnc2)n1,90.29
19,CC(NC(N)=O)C(=O)NCc1cc(Br)ccc1F (centres undefined),3.265
20,COCCNC(=O)Cn1cc2c(n1)c(C)nn2C(C)C,92.82
21,Cc1cc(C)n(CC(=O)N2CCCCC2CCN(C)C)c(=O)n1 (centres undefined),101.4
22,O=C([C@H]1CCCO1)N1CCc2ncnc(NC3CC3)c2CC1,1.456
23,COCCNC(=O)N1CCN(C(C)C(=O)NC(C)C)CC1 (centres undefined),2.251
24,O=C(C1CCOCC1)N(CCc1ccccc1)C1CCOC1 (centres undefined),-13.84
25,Cn1ccc2c(-c3nccc(N)n3)ccnc21,-30.17
26,CCN(Cc1cc(Cl)ccc1OC)Cc1nccn1C,-15.12

row,SMILES,Percent Effect [%]
1,COc1ccc([C@@H]2CN(C(=O)CS(C)(=O)=O)C[C@H]2NC(C)=O)cc1,-2.286
2,CC(C)(NC(=O)Cc1ccccc1F)C(=O)O,90.43
3,Cc1ccoc1C(=O)N1CC[C@@H]2O[C@@H](C)C[C@H]2C1,0.7135
4,c1cnc(NCC2Cn3nnc(-c4ccoc4)c3CO2)nc1 (centres undefined),9.551
5,O=C1CC(C(=O)N2CCc3sccc3C2)CN1Cc1cccnc1 (centres undefined),-4.394
6,Cc1cnc(N2CCC3(CCCN(c4ccc(C)nn4)C3)C2)nc1 (centres undefined),-1.521
7,O=c1[nH]c2c(-c3ccccn3)nsc2c(=O)n1C1CCCCC1,110.2
8,CCCN(CCC)S(=O)(=O)c1cc(NC(C)=O)ccc1C,31.01
9,COc1cccc(S(=O)(=O)NC2CNC(=O)C2)c1 (centres undefined),1.379
10,CC(C)Nc1nc2c(c(NC3CC3)n1)CN(C(=O)c1ccncc1)CC2,1.63
11,CCN1CCN(C[C@@H]2CN(c3ncccc3Cl)C[C@@H]2CO)CC1,-1.669
12,COc1cccc(OCCNCc2ccccc2)c1.O=C(O)C(=O)O,105.9
13,CN(C)C(=O)CN1C(=O)CCC12CCN(Cc1ccsc1)CC2.O=C(O)C(F)(F)F,105.6
14,CC(C)CNC(=O)N1CCC2(CCCO2)C1 (centres undefined),14.05
15,Cc1csc(CN2CC[C@H]3C(=O)N(c4cccnc4)CCO[C@H]3C2)n1,6.542
16,COCC1CN(C(=O)Cc2ccccn2)Cc2ncn(C)c21 (centres undefined),-6.541
17,NS(=O)(=O)c1ccc(NC(=O)CSc2ccc3c(c2)CCC3)cc1,16.99
18,NC(=O)CC1CCN(C(=O)NCc2ccccc2-n2cccn2)CC1,4.172
19,CN1CCC2(CCCN(c3nccc(C(F)(F)F)n3)C2)CC1.O=C(O)C(F)(F)F,-32.78
20,Cc1nc(C2CCCN2C(=O)Cn2cncn2)no1 (centres undefined),83.95
21,CN(C)CC1CCCCN1C(=O)c1ccc(N2CCOCC2)cc1 (centres undefined),108.2
22,CC1CN(C(=O)CN(Cc2ccccc2)C2CC2)CCO1 (centres undefined),126.4
23,CN(C)c1ccc(C(=O)NCCCc2ccccn2)cn1,11.7
24,O=C(NCCc1ccccn1)C1=NN(c2ccccc2)C(=O)CN1,14.32
25,COCCN1CCC(CN(C)c2nc3c(s2)c(C)nn3C)CC1,20.85
26,CC(c1nc(C2CC2)no1)N1CCN(CCS(C)(=O)=O)CC1 (centres undefined),9.574

row,SMILES,Percent Effect [%]
1,O=C(Cc1cccnc1)N1CCC(c2nnc(-c3ccccn3)o2)CC1,116.7
2,Cc1ccc(C)c(C(=O)Nc2ccc(OC3CCN(C)CC3)cc2)c1,-4.844
3,Cn1cc(CN2CC[C@@H]3[C@H]2CCC(=O)N3c2ccccc2)cn1.O=C(O)C(F)(F)F,107.5
4,Cc1[nH]ncc1C(=O)N1CCCC(c2cc(C(F)(F)F)[nH]n2)C1 (centres undefined),-5.603
5,CNCc1cc(F)ccc1Oc1ccc(Cl)cc1,118.2
6,c1csc(CCN2CCCC2c2noc(C3CC3)n2)c1 (centres undefined),-13.07
7,CN1CCN(Cc2cn3c(n2)CNCC3)CC1.Cl.Cl.Cl,-6.492
8,COc1cnc(N2CCCC(c3ncc[nH]3)C2)nc1 (centres undefined),-2.958
9,CCC(=O)N1CCCCC1c1nc(O)c2c(n1)CN(S(C)(=O)=O)CC2 (centres undefined),103.7
10,CC(C)N1[C@@H](C(=O)NCC2CC2)C[C@@H]2CN(Cc3ccco3)C[C@@H]21,96.03
11,CC(C)NC(=O)C[C@@H]1CCNC[C@@H]1Cc1cc(-c2ccccc2)on1,3.733
12,Cc1nc(CCNC(=O)NCc2cccc(N(C)C)n2)cs1,98.24
13,O=C(Cn1cc(C(=O)O)ccc1=O)Nc1ccc(F)cc1Cl,-4.302
14,COc1ccc(-n2ccc(C(=O)N(CCN(C)C)C(C)C)n2)cc1,158.8
15,CC(C)(N)C(=O)N1CCCC(c2cncc(Oc3cccnc3)n2)C1 (centres undefined),102.7
16,CC(Cn1cccn1)NC(=O)NCCc1cnn(C)c1 (centres undefined),-2.639
17,COC(=O)c1oc(CNC(C)(C)CO)cc1C,5.82
18,CC(OCC(F)(F)F)C(=O)NCc1ccc(-n2cncn2)nc1 (centres undefined),6.097
19,O=S1(=O)COCCN1Cc1ccc(F)c(C(F)(F)F)c1,116.1
20,c1ccc(-c2ncc(CNC3CCc4ncnn4C3)cn2)cc1 (centres undefined),5.444
21,Cn1ccnc1C(=O)N[C@@H]1CN(Cc2cccs2)[C@@H]2CCCO[C@@H]21.O=C(O)C(F)(F)F,-0.1124
22,CS(=O)(=O)Cc1noc(CN(Cc2ccco2)c2ccccc2)n1,-3.718
23,Cn1cc(C(=O)N2CC[C@@]3(O)CCN(C4CCCCC4)C[C@H]3C2)cn1,-10.98
24,CC(C)(NC(=O)c1scnc1Cl)c1ccccc1,-10.08
25,COCCC(=O)N1CCc2nc(N3CCOCC3)nc(NC(C)C)c2C1,-19.12
26,Cn1ncc(NCc2cccc(COC(C)(C)C)c2)c(Cl)c1=O,-1.578

# — ChEMBL document CHEMBL3988442, “University of Dundee, Small-Polar-MMV Screening Library” (2021)
